In PubChem BioAssay AID624115 (Johns Hopkins Ion Channel Center, 2012) one finds fluorescence ratio F(max-min)/F0 data, which are given here for 31 compounds.

The campaign covered roughly 4,000 compounds. About 350 (8.8%) were called active.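 How the source made its calls: active means calcium fluorescence ratio at least three times the spread of buffer wells, meaning a non-specific response in parental cells; inactive means the rest.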 These entries were drawn from the full list.

This assay can be described thus: nonspecific Ca2+ signal without MrgX1 expression – cell-based, Fluo-4 calcium flux, duplicate, agonist mode, counter-screen for MrgX1 agonist project, primary screen (AID 624115). Particulars: parental HEK293, Fluo-4 calcium fluorescence (FDSS), at 10 µM; stronger effect = higher value. In general terms: Calcium flux is commonly read through the fluorescence of an indicator in the cells.
For `O=C(CN1CCN(c2ccccn2)CC1)NC1CCCCC1`, the fluorescence ratio F(max-min)/F0 result was “inactive”. The entry for `COC(=O)c1ccc(C2C3=C(Nc4nnnn42)c2ccccc2OC3)cc1` (stereo unspecified) is “inactive”. Then `CC(=O)N(C1=C(Cl)C(=O)c2ccccc2C1=O)c1ccc(C(=O)O)cc1`, with “inactive”.

`CCOC(=O)c1c(C)[nH]c(=S)c(C#N)c1-c1ccccc1`: the fluorescence ratio F(max-min)/F0 result was “inactive”. The entry for `COc1ccc(Nc2nnc(C)c3ccccc23)cc1` is “inactive”; for `Cc1ccc(C(=O)COC(=O)CCN2C(=O)C3C4CC(C(Br)C4Br)C3C2=O)cc1` (stereo unspecified) it is “inactive”. On to `Cc1nc(N2CCN(c3ccccn3)CC2)c2c(C)c(C(=O)Nc3ccc(F)c(Cl)c3)sc2n1`, for which the fluorescence ratio F(max-min)/F0 entry was “inactive”.

`CCC(C)Sc1nc(C)nc2c1c(=O)n(C)c(=O)n2C` (stereo unspecified): the fluorescence ratio F(max-min)/F0 entry is “inactive”.

In the case of `O=C(COC(=O)C1CCN(S(=O)(=O)c2ccc3c(c2)OCCO3)CC1)Nc1ccccc1OC(F)F`, the fluorescence ratio F(max-min)/F0 entry was “inactive”. `COc1cccc(-c2cnc(OC(C)(C)C)nc2OC(C)(C)C)c1`: the fluorescence ratio F(max-min)/F0 entry is “inactive”.

In the case of `CC(=O)Nc1ccc(OC(=O)COc2ccc(Br)cc2)cc1`, the fluorescence ratio F(max-min)/F0 entry is “inactive”. Take `COc1ccc(-c2cc(C(F)(F)F)nc(S(C)(=O)=O)n2)cc1OC`: the fluorescence ratio F(max-min)/F0 result was “inactive”. For the compound `CCN(CC)c1ccc(C2C3CCCCC3(O)CCN2CC(=O)Nc2ccccc2)cc1` (stereo unspecified), the fluorescence ratio F(max-min)/F0 result is “inactive”. Take `CC1(C(=O)O)CCC(C(=O)Nc2ccc(Cl)c(Cl)c2)C1(C)C` (stereo unspecified): the fluorescence ratio F(max-min)/F0 was 47.3 (active). Consider `O=S(=O)(c1ccc2ccccc2c1)N1CCN(S(=O)(=O)N2CCOCC2)CC1`, for which the fluorescence ratio F(max-min)/F0 result was “inactive”.

Consider `Cc1ccc(-n2[nH]c(C)c(/C=N/N3C(=O)c4cccc5cccc(c45)C3=O)c2=O)cc1`, for which the fluorescence ratio F(max-min)/F0 is 110 (active). Then `O=C(Nc1cccc(Cl)c1)c1cncn1-c1ccc(F)cc1`, with “inactive”; and `COCCNC(=O)Nc1ccc2nc(-c3ccco3)c(-c3ccco3)nc2c1`, with 49.8 (active). Then `COc1ccc(C(=O)Nc2c(N)nc(SCC(=O)N3CCC(C)CC3)[nH]c2=O)cc1OC`, with “inactive”; and `COC(=O)c1c(NC(=O)CN(c2ccc(C)c(C)c2)S(C)(=O)=O)sc2c1CCCC2`, with “inactive”.

As to `Nc1ccc(Oc2ccc(Cl)cc2)cc1`, the fluorescence ratio F(max-min)/F0 entry is “inactive”. The entry for `Cc1cccc(NC(=O)COc2ccccc2C)n1` is “inactive”; for `O=C(Nc1nc2c(F)cc(F)cc2s1)C1COc2ccccc2O1` (stereo unspecified) it is “inactive”. Regarding `Cc1ccnc(-n2sc3ccccc3c2=O)n1`, the fluorescence ratio F(max-min)/F0 entry was “inactive”. Then `Cc1c(C(=O)N2CCN(c3ccc(F)cc3)CC2)oc2c1C(=O)CCC2`, with “inactive”; and `CCOc1ccc(NC(=O)N2CC=C(n3c(=O)[nH]c4ccccc43)CC2)cc1`, with “inactive”; and `CCc1cc(=O)oc2cc(C)cc(OCC(=O)N3CCC[C@@H]3C(=O)O)c12`, with “inactive”. Then `O=C(NC1CCCCC1)C1c2ccccc2C(=O)N1Cc1ccco1` (stereo unspecified), with “inactive”. Then `Cc1cc2oc3ccc(NCCC4CCCN4C)cc3c(=O)c2cc1C` (stereo unspecified), with 95.1 (active); and `Cc1nc(C)c(-c2csc(NCCc3ccccc3)n2)s1`, with 51.5 (active); and `CC(=O)OC(C)C[N+](C)(C)C` (stereo unspecified), with 98.8 (active).
